According to PubChem BioAssay (NCATS):
Results filed as inconclusive are left out. The source made the active and inactive calls. Unless noted, calls follow the shape of the dose curve; as a rule, active = well fitted curve in the direction sought with a large enough effect; inconclusive = small, poorly fitted or top-dose-only effect, or another doubt; inactive = no such curve, though single readings can be large; an effect the other way counts as inactive or inconclusive.

Legend:
[1] = Cell Viability - BJ (AID 421; calls by dose curve;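 also: potency is read from the fitted curve at half-maximal effect; cells exposed to compound for 40 hours at 37 °C before readout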); settings: BJ fibroblast viability, qHTS
Summary of the method: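 Luminescent ATP signal (CellTiter-Glo, 20 min at room temperature) served as the read-out of viable BJ cells after 40 hours of compound treatment. Responses were scaled between DMSO and 100 uM tamoxifen, and AC50 values were obtained by Hill modeling.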

[2] = Cell Viability - SK-N-SH (AID 435; calls by dose curve;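 also: potency is read from the fitted curve at half-maximal effect; compound exposure lasted 40 h at 37 °C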); settings: SK-N-SH neuroblastoma cell viability qHTS
Summary of the method: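 Cells seeded at 1500 per well and incubated 5 hr at 37 °C. Compound added, then 40 hr at 37 °C. CellTiter-Glo added, 20 min at room temperature, luminescence read.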

[3] = Cell Viability - N2a (AID 540); settings: N2a mouse neuroblastoma cell viability; at 92.2 µM (top of the series);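 also: plate controls were DMSO alone for no effect and tamoxifen control for full effect; nearly all actives have a fitted effect of over 45% in size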
Summary of the method: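 Mouse neuroblastoma N2a cells (1500/well) were preincubated 5 hr at 37 °C, then exposed to compounds for 40 hr at 37 °C in complete medium. Viability was read as intracellular ATP by CellTiter-Glo luminescence; AC50 from Hill fits.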

[4] = Cell Viability - NIH 3T3 (AID 541); settings: NIH 3T3 cell viability, qHTS; activity change, negative = cytotoxicity: at 92.2 µM (top of the series); also: potency is read from the fitted curve at half-maximal effect; nearly all actives have a fitted effect of over 25% in size
Summary of the method: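 NIH 3T3 mouse embryo fibroblasts (1000 cells/well) were plated in complete medium and treated with compound for 40 hr at 37 °C. Viability was read as intracellular ATP by CellTiter-Glo luminescence; AC50 values came from Hill-equation fits of concentration-response data.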

[5] = Cellular Toxicity (caspase-3) HepG2 (AID 654); settings: HepG2 caspase-3 activation, luminescence, 0% = DMSO only, 100% = tamoxifen; series mostly up to 92.2 µM;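 also: cells exposed to compound for 16 hours before reading; 0% = DMSO alone and 100% = caspase signal from 100 µM tamoxifen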
Summary of the method: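 HepG2 cells (1500/well) in complete medium were treated with compounds for 16 hr at 37 °C. Caspase-3/7 activity was then read as luminescence from peptide-aminoluciferin cleavage. AC50 came from Hill fits, normalized to DMSO and 100 uM tamoxifen.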

[6] = Cell Viability - LYMP2-025 (AID 976); settings: LYMP2-025 lymphoblastoid cell viability; series mostly up to 92.2 µM; also: potency is read from the fitted curve at half-maximal effect;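 as to activity change, negative = cytotoxicity: plate controls were DMSO only for no effect and tetraoctylammonium bromide control for full effect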
Summary of the method: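 Human lymphoblastoid LYMP2-025 cells (2500/well) were pre-incubated 5 hr at 37 C, then treated with compounds for 24 hr at 37 C in complete medium. Viability was read as intracellular ATP by CellTiter-Glo luminescence; AC50 from Hill fits.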

[7] = Cell Viability - LYMP2-002 (AID 977); settings: LYMP2-002 lymphoblastoid cell viability, qHTS; series mostly up to 92.2 µM;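 also: compound exposure lasted 24 h at 37 °C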; also: potency is read from the fitted curve at half-maximal effect
Summary of the method: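 Human lymphoblastoid LYMP2-002 cells, 2500 per well, exposed to compounds for 24 h at 37 C in complete medium; viability read as intracellular ATP by CellTiter-Glo luminescence, AC50 from Hill fits.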

[8] = Cell Viability - LYMP2-008 (AID 980); settings: LYMP2-008 lymphoblastoid cell viability, qHTS; series mostly up to 92.2 µM; also: nearly all actives have a fitted effect of over 60% in size; also: potency is read from the fitted curve at half-maximal effect; as to activity change, negative = cytotoxicity: % is scaled to controls: 0 for no effect and ±100 for the full control effect
Summary of the method: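 Human lymphoblastoid cells (2500/well) were plated, held 5 hr at 37 C, then exposed to compounds for 24 hr at 37 C in complete medium. Intracellular ATP was read by CellTiter-Glo luminescence; AC50 from Hill-fitted concentration-response.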

[9] = Cell Viability - LYMP2-010 (AID 981); settings: LYMP2-010 lymphoblastoid cell viability, qHTS; series mostly up to 92.2 µM; also: nearly all actives have a fitted effect of over 55% in size; also: potency is read from the fitted curve at half-maximal effect
Summary of the method: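 Human lymphoblastoid LYMP2-010 cells (2500/well) were preincubated 5 hr at 37 C, then exposed to compounds for 24 hr at 37 C in complete medium. Intracellular ATP was measured by CellTiter-Glo luminescence after 30 min at room temperature; AC50 from Hill-fitted concentration-response.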

[10] = Cell Viability - LYMP2-012 (AID 982); settings: LYMP2-012 lymphoblastoid cell viability qHTS; series mostly up to 92.2 µM;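 also: cellular ATP by luciferase luminescence where a drop means cytotoxicity; cells exposed to compound for one day before reading; nearly all actives have a fitted effect of over 55% in size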; also: potency is read from the fitted curve at half-maximal effect;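 as to activity change, negative = cytotoxicity: 0% = DMSO only and full loss = 92 µM tetraoctylammonium bromide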
[11] = Cell Viability - LYMP2-014 (AID 983); settings: LYMP2-014 lymphoblastoid cells, viability qHTS; series mostly up to 92.2 µM; also: nearly all actives have a fitted effect of over 50% in size; also: potency is read from the fitted curve at half-maximal effect;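 as to activity change, negative = cytotoxicity: plate controls were DMSO only for no effect and 92 µM tetraoctylammonium bromide for full effect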
Summary of the method: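 Human lymphoblastoid cells (2500/well) were pre-incubated 5 hr at 37 C, then exposed to compounds in complete medium for 24 hr at 37 C. Intracellular ATP was read by CellTiter-Glo luminescence after 30 min at room temperature; AC50 from Hill fits.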

[12] = Cell Viability - LYMP2-016 (AID 984); settings: LYMP2-016 lymphoblastoid cell viability, qHTS; series mostly up to 92.2 µM; also: nearly all actives have a fitted effect of over 55% in size; also: potency is read from the fitted curve at half-maximal effect; as to activity change, negative = cytotoxicity: % is scaled to controls: 0 for no effect and ±100 for the full control effect
Summary of the method: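 Acute toxicity in a Coriell human lymphoblastoid line is scored as loss of intracellular ATP over 24 h of treatment in complete medium. CellTiter-Glo signal is fitted across concentrations with the Hill equation to give AC50.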

[13] = Cell Viability - LYMP2-018 (AID 985); settings: LYMP2-018 lymphoblastoid cells, viability (qHTS); series mostly up to 92.2 µM;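 also: compound exposure lasted 24 hr at 37 °C; nearly all actives have a fitted effect of over 50% in size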; also: potency is read from the fitted curve at half-maximal effect;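 as to activity change, negative = cytotoxicity: plate controls were DMSO only for no effect and tetraoctylammonium bromide at 92 µM for full effect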
Summary of the method: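 Human lymphoblastoid cells (2500/well) were pre-incubated 5 hr at 37 C, then exposed to compounds for 24 hr at 37 C in complete medium. Viability was read as intracellular ATP by CellTiter-Glo luminescence; AC50 values came from Hill-equation fits.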

[14] = Cell Viability - LYMP2-020 (AID 986); settings: series mostly up to 92.2 µM; also: nearly all actives have a fitted effect of over 55% in size; also: potency is read from the fitted curve at half-maximal effect
Summary of the method: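 Human lymphoblastoid cells, 2500/well, were pre-incubated 5 hr at 37 C, then exposed to compounds for 24 hr at 37 C in complete medium. Intracellular ATP was read by CellTiter-Glo luminescence, and AC50 was derived by Hill fitting of concentration-response data.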

[15] = Cell Viability - LYMP2-022 (AID 987); settings: LYMP2-022 lymphoblastoid cell viability; series mostly up to 92.2 µM; also: nearly all actives have a fitted effect of over 55% in size; also: potency is read from the fitted curve at half-maximal effect
Summary of the method: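 Human lymphoblastoid cells, 2500/well, preincubated 5 hr at 37 C, then exposed to compounds over a concentration range for 24 hr at 37 C in complete medium. Viability read as intracellular ATP by CellTiter-Glo luminescence after 30 min at room temperature; AC50 from Hill fits.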

[16] = Cell Viability - LYMP2-024 (AID 988); settings: LYMP2-024 lymphoblastoid cell viability; series mostly up to 92.2 µM; also: nearly all actives have a fitted effect of over 60% in size; also: potency is read from the fitted curve at half-maximal effect;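 as to activity change, negative = cytotoxicity: plate controls were DMSO only for no effect and 92 µM tetraoctylammonium bromide for full effect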
Summary of the method: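 Human lymphoblastoid cells (2500/well) in complete medium were preincubated 5 hr at 37 C, then exposed to compounds for 24 hr at 37 C. Intracellular ATP was read by CellTiter-Glo luminescence; AC50 from Hill-equation fits of concentration-response data.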

[17] = Cell Viability - LYMP2-026 (AID 989); settings: LYMP2-026 lymphoblastoid cell viability, qHTS; series mostly up to 92.2 µM; also: nearly all actives have a fitted effect of over 50% in size; also: potency is read from the fitted curve at half-maximal effect
Summary of the method: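 Human lymphoblastoid cells (2500/well) in complete medium were preincubated 5 hr at 37 C, then exposed to compounds for 24 hr at 37 C. Cellular ATP was read by CellTiter-Glo luminescence; AC50 from Hill-equation fits of concentration-response data.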

[18] = Cell Viability - LYMP1-002 - Assay at 24 hr (AID 993); settings: LYMP1-002 lymphoblastoid cells viability; series mostly up to 92.2 µM; also: potency is read from the fitted curve at half-maximal effect; as to activity change, negative = cytotoxicity: % is scaled to controls: 0 for no effect and ±100 for the full control effect
Summary of the method: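 Human lymphoblastoid LYMP1-002 cells, 2500/well in complete medium, were treated with compounds for 24 h at 37 C; intracellular ATP was read by CellTiter-Glo luminescence. AC50 values came from Hill-equation fits of qHTS concentration-response data.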

[19] = target: Bile acid receptor (Homo sapiens) (UniProt Q96RI1); experiment: qHTS assay for small molecule agonists of farnesoid X receptor signaling (AID 588527; calls by dose curve;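 also: 0% = vehicle basal and 100% = reference agonist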); settings: HEK293T FXR-UAS-bla, beta-lactamase ratio, 16 h; stronger effect = higher value
Summary of the method: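 FXR-UAS-bla HEK293T, 10% dialyzed FBS; cpds up to 92 uM titration, 16 h 37 C; CCF4 dye 2 h RT; fluorescence. Normalized to chenodeoxycholic acid 100 uM (100%) and DMSO (0%); Hill fit gives EC50, efficacy.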

[20] = target: Androgen receptor (Homo sapiens) (UniProt P10275); experiment: qHTS assay for small molecule antagonists of androgen receptor signaling (AID 588516; active = well fitted curve in the direction sought with a large enough effect in the signal ratio, with a control signal flat, not every such curve was filed as active; the % refers to the signal ratio; also: % is scaled to controls: 0 for no effect and ±100 for the full control effect); settings: AR-UAS-bla HEK293, beta-lactamase ratio, antagonist mode, 16 h; series mostly up to 76.8 µM
Summary of the method: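 Antagonist-mode qHTS: inhibition of R1881 (10 nM)-driven beta-lactamase expression in GripTite HEK 293 cells is measured after 16 h; values are Hill-derived IC50s normalized between R1881 and DMSO wells.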

Sequence of Androgen receptor (Homo sapiens) (P10275 whole entry, looked up): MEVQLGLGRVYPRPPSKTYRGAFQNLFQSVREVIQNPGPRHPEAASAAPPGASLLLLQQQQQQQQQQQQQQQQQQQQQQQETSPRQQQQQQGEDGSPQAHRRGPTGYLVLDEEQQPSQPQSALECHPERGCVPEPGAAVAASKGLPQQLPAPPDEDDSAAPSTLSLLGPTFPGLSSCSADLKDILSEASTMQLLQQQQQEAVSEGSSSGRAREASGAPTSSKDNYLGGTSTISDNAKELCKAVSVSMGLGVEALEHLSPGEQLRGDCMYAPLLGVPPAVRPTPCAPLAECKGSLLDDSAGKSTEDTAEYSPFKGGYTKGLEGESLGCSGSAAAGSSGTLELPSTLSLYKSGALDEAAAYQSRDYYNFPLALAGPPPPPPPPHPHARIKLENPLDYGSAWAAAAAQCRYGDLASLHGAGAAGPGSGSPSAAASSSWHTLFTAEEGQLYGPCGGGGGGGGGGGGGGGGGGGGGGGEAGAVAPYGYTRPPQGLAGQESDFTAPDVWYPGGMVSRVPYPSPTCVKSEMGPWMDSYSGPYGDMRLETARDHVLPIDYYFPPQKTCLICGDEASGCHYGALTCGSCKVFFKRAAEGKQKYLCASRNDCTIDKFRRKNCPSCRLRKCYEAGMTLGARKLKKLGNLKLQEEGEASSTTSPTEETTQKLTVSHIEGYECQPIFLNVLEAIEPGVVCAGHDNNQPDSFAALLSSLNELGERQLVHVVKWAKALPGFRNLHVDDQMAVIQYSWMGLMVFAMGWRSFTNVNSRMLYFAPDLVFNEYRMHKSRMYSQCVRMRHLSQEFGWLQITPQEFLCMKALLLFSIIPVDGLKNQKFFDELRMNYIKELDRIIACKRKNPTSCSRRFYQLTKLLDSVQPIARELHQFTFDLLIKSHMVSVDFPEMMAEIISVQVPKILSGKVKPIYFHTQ
Sequence of Bile acid receptor (Homo sapiens) (Q96RI1 whole entry, looked up): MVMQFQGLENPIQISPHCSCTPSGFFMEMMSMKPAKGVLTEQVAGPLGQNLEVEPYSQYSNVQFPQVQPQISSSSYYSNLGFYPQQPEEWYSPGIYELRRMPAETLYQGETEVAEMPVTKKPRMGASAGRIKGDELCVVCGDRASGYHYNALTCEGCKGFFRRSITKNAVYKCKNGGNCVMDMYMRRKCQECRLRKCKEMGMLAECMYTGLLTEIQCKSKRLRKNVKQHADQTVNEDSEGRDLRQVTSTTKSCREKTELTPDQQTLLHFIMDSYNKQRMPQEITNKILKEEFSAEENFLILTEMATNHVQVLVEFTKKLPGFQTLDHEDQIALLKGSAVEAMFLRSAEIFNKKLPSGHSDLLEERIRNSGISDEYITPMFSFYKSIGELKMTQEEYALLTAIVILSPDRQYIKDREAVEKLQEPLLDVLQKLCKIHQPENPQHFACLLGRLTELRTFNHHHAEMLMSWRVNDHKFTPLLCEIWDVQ

O=C1C(Cl)=C(Cl)C(=O)C(Cl)=C1Cl
inactive: outcome [5]
active: Potency [1] 50.5 µM | Potency [2] 40.5 µM | activity change, negative = cytotoxicity [3] -88.2% | Potency [4] 31.6 µM | Potency [6] 50.1 µM | Potency [7] 25.1 µM | Potency [8] 39.8 µM | Potency [9] 12.6 µM | Potency [10] 15.8 µM | Potency [11] 20 µM | Potency [12] 25.1 µM | Potency [13] 39.8 µM | Potency [14] 12.6 µM | Potency [15] 15.8 µM | Potency [16] 10 µM | Potency [17] 25.1 µM | Potency [18] 39.8 µM

CCCCCCCCCc1ccc(O)cc1
inactive: Potency [6] | Potency [7] | Potency [8] | Potency [9] | Potency [10] | Potency [11] | Potency [12] | Potency [13] | Potency [14] | Potency [15] | Potency [16] | Potency [17] | Potency [18]

CNC(=O)Oc1cccc2c1OC(C)(C)O2
inactive: activation [19] -0.605%

CCS(=O)CCSP(=O)(OC)OC (stereo not given)
inactive: Potency [20]

O=C(O)COc1cc(Cl)c(Cl)cc1Cl
inactive: Potency [20] | activation [19] -6.14%
